According to PubChem BioAssay (Tox21):
Inconclusive results are not listed. A number with no mark means an inactive call. Unless noted, calls follow the shape of the dose curve; as a rule, active = well fitted cell-killing curve with a large enough effect in the repeat runs; inconclusive = weak or mixed curves, or effect the other way; inactive = no such curve, though single readings can be large or run the other way.

Assay: qHTS assay for small molecule activators of the heat shock response signaling pathway - cell viability counter screen (AID 743209); also: nearly all actives have a fitted effect of over 50% in size
Conditions: HSE-bla HeLa viability, CellTiter-Glo luminescence, 5 h; series mostly up to 62.6 µM; activity change, negative = cytotoxicity: at the top concentration
How it was run: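 Luminescence from CellTiter-Glo, added after the beta-lactamase FRET read, gave the viability signal. Cells were HSE-bla HeLa treated with DMSO-dissolved compounds for 5 h at 37 C following overnight plating.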
% is scaled to controls: 0 for no effect and ±100 for the full control effect.

Row | Structure (SMILES) | activity change, negative = cytotoxicity
1 | CN=C(NC#N)Nc1ccc(C2=NNC(=O)CC2C)cc1 (stereo not drawn) | 4.95%
2 | OCCN(CCO)c1cccc(Cl)c1 | 3.38%
3 | CCCC/C=C\CCCCCCCCCC=O | 5.59%
4 | CC(C)(C)OC(=O)c1ccc(O)cc1 | -6.84%
5 | CC/C=C\CC1=C(C)CCC1=O | 4.45%
6 | BrCc1cccc(Oc2ccccc2)c1 | 3.82%
7 | C[Si](C)(C)C | 6.11%
8 | N#Cc1ccc(C(=O)O)cc1 | 16.1%
9 | O=C(NCCN1CCOCC1)c1ccc(Cl)cc1 | 3.95%
10 | CCCOC(OCCC)OCCC | 6.72%
11 | CNC(=O)[C@H]1O[C@@H](n2cnc3c(NCc4cc(Cl)ccc4OCc4cc(C)no4)ncnc32)[C@H](O)[C@@H]1N | 1.06%
12 | FC(F)(F)c1ccccc1-n1ccnc1 | 1.18%
13 | CC1COc2ccccc2N1 (stereo not drawn) | -1.07%
14 | O=C(O)c1cc(Br)c(O)c(Br)c1 | 0.811%
15 | C=CC(OCC)OCC | 17.8%
16 | C#CC(C)N(C)C(=O)Nc1ccc(Cl)cc1 (stereo not drawn) | 0.947%
17 | CCO[Si](CCCS)(OCC)OCC | 4.38%
18 | N[C@@H](COP(=O)(O)O)C(=O)O | -2.52% [at 29.1 µM]
19 | CC(=O)c1sc(C)nc1C | -11.6%
20 | CC(C)(C)c1cc(CCC(=O)NN)cc(C(C)(C)C)c1O | 6.76%
21 | O=S(=O)(O)CCN1CCN(CCO)CC1 | 4.15%
22 | CC(C)NCC(O)COc1cccc2[nH]ccc12 (stereo not drawn) | 3.92%
23 | c1ccc2c(c1)ccc1c3ccccc3ccc21 | 5.99%
24 | CC(C)C[C@H](NC(=O)CNC(=O)[C@H](Cc1ccc(O)cc1)NC(=O)[C@H](CO)NC(=O)[C@H](Cc1c[nH]c2ccccc12)NC(=O)[C@H](Cc1cnc[nH]1)NC(=O)[C@@H]1CCC(=O)N1)C(=O)N[C@@H](CCCN=C(N)N)C(=O)N1CCC[C@H]1C(=O)NCC(N)=O (stereo in doubt) | -11.5%
25 | CC(CN)CC(C)(C)CCN (stereo not drawn) | -5.87% [at 81.1 µM]
26 | O=C(NCC(O)CO)c1c(I)c(C(=O)NCC(O)CO)c(I)c(N(CCO)C(=O)CO)c1I (stereo not drawn) | -22.5%
27 | NCCS | -2.98%

Assay: qHTS assay for small molecule activators of the heat shock response signaling pathway (AID 743210; active = well fitted activation curve with a large enough effect in the signal ratio in the repeat runs, with a control signal flat, not every such curve was filed as active; the % refers to the signal ratio;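 also: HeLa cells with beta-lactamase reporter driven by heat shock elements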)
Conditions: HeLa HSE-bla reporter, beta-lactamase ratio, 5 h; series mostly up to 62.6 µM; activation: at the top concentration
How it was run: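 In HSE-bla HeLa cells, 5 h compound incubation (37 C) precedes addition of LiveBLAzer B/G substrate; after 2.5 h at room temperature, fluorescence intensity indicates reporter induction.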

Row | Structure (SMILES) | activation
28 | CN=C(NC#N)Nc1ccc(C2=NNC(=O)CC2C)cc1 (stereo not drawn) | -1.25%
29 | O=C(OCC1(COC(=O)c2cccnc2)CCCC(COC(=O)c2cccnc2)(COC(=O)c2cccnc2)C1O)c1cccnc1 | 1.05%
30 | OCCN(CCO)c1cccc(Cl)c1 | -0.118%
31 | CCCC/C=C\CCCCCCCCCC=O | 0.4%
32 | CC(C)(C)OC(=O)c1ccc(O)cc1 | -0.0286%
33 | CC/C=C\CC1=C(C)CCC1=O | -1.34%
34 | CCC(C=O)CC | 0.305% [at 81.1 µM]
35 | BrCc1cccc(Oc2ccccc2)c1 | 1.97%
36 | C[Si](C)(C)C | -0.149%
37 | N#Cc1ccc(C(=O)O)cc1 | 0.972%
38 | CC(C)CC(C)CC(C)CC(C)COC(=O)c1ccccc1C(=O)OCC(C)CC(C)CC(C)CC(C)C (stereo not drawn) | 1.62%
39 | CCCOC(OCCC)OCCC | -0.276%
40 | CNC(=O)[C@H]1O[C@@H](n2cnc3c(NCc4cc(Cl)ccc4OCc4cc(C)no4)ncnc32)[C@H](O)[C@@H]1N | -0.202%
41 | FC(F)(F)c1ccccc1-n1ccnc1 | 0.669%
42 | CC1COc2ccccc2N1 (stereo not drawn) | 0.722%
43 | O=C(O)c1cc(Br)c(O)c(Br)c1 | 2.23%

Row | Structure (SMILES) | activation
44 | C=CC(OCC)OCC | 0.582%
45 | CCOCCOCCOCC | -0.147%
46 | C#CC(C)N(C)C(=O)Nc1ccc(Cl)cc1 (stereo not drawn) | -0.391%
47 | CCO[Si](CCCS)(OCC)OCC | 0.608%
48 | Cc1ccccc1N=O | 0.736% [at 81.1 µM]
49 | CC(=O)c1sc(C)nc1C | -0.267%
50 | O=S(=O)(O)CCN1CCN(CCO)CC1 | -1.52%
51 | CC(C)NCC(O)COc1cccc2[nH]ccc12 (stereo not drawn) | -0.146%
52 | CC(=O)N[C@@H](CCC(=O)O)C(=O)O | -1.66%
53 | c1ccc2c(c1)ccc1c3ccccc3ccc21 | -0.443%
54 | CCN(CC)CC(=O)Nc1c(C)cccc1C | -0.362%
55 | COc1ccc(OC)c(Cl)c1 | -0.0858%
56 | CC(CN)CC(C)(C)CCN (stereo not drawn) | -0.944% [at 81.1 µM]
57 | O=C(NCC(O)CO)c1c(I)c(C(=O)NCC(O)CO)c(I)c(N(CCO)C(=O)CO)c1I (stereo not drawn) | -0.425%
58 | NCCS | 0.67%
